Reference: PubChem BioAssay AID1159580 (chemical genetic matrix, 2015)
Out of some 5,500 compounds screened, about 2,000 (36%) were called active. About 18% were inconclusive and are not listed. No stated cut-off is given here; in the data, active means normalized growth mostly below about 0.91 (no sharp cut-off); inconclusive means no clear call, values can overlap the other calls; inactive means mostly above about 0.92. This is one part of the list.

Test: chemical genetic growth profiling, strain panel (AID 1159580);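 further: tested at 20 µM; growth read once vehicle control cultures reached saturation at 30 °C; 1 = growth at the plate median or of vehicle wells; lower values mean less growth of the strain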
Details: S. cerevisiae deletion strains, growth OD

Measured: normalized growth

Cc1ccc(NC(=S)NNC(C)(C)C)cc1
inactive: locus YAL013W, strain DEP1, hits give low values 0.991 | locus YBR229C, strain ROT2, hits give low values 0.963 | locus YCL061C, strain MRC1, hits give low values 0.972 | locus YDL101C, strain DUN1, hits give low values 0.971 | locus YDR150W, strain NUM1, hits give low values 0.898 | locus YGR078C, strain PAC10, hits give low values 0.997 | locus YHR030C, strain SLT2, hits give low values 0.721 | locus YHR087W, strain rtc3, hits give low values 1.01 | locus YJR043C, strain POL32, hits give low values 0.99 | locus YJR075W, strain HOC1, hits give low values 1.06 | locus YLR058C, strain SHM2 (second series), hits give low values 1 | locus YMR219W, strain ESC1, hits give low values 1.01 | locus YMR263W, strain SAP30, hits give low values 1.03 | locus YNL128W, strain TEP1, hits give low values 0.94 | locus YNL153C, strain GIM3, hits give low values 0.955 | locus YNL322C, strain KRE1, hits give low values 1.02 | locus YPL055C, strain LGE1, hits give low values 0.894 | locus YPL241C, strain CIN2, hits give low values 0.913
active: locus YEL061C, strain CIN8, hits give low values 0.838 | locus YLR039C, strain RIC1, hits give low values 0.654 | locus YLR085C, strain ARP6, hits give low values 0.488 | locus YLR262C, strain YPT6, hits give low values 0.795 | locus YML094W, strain GIM5, hits give low values 0.827 | locus YNL298W, strain CLA4 (second series), hits give low values 0.675 | locus YNR030W, strain Alg12, hits give low values 0.787 | locus YOL006C, strain TOP1, hits give low values 0.193 | locus YPR135W, strain CTF4, hits give low values 0.646
